Consider five molecules from PubChem BioAssay (EPA / NIEHS).

Structures are written as SMILES. Values joined by “and” are separate entries in the source; they are usually repeats but may differ in a detail not shown here. Identical values can stand only once. Where a structure was tested more than once in an assay, its records may differ in their call. Active and inactive are the calls of the source. Rule for the calls: active = hit-call score of the fitted dose curve at least 0.9, where 1 is the maximum; inactive = score below 0.9.

Read-out in assay [1]: Monocyte Chemoattractant Protein-1 (MCP1), CCL2 (gene 6347)
Briefly: BSK_LPS_MCP1: BioMAP Diversity Plus: LPS Assay for Monocyte Chemoattractant Protein-1 (MCP1) Biomarker Activity (AID 2283081). Conditions: primary human HUVEC with PBMC; actives raise or lower the signal. The method in brief: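 Values derive from bidirectional fitting against DMSO of ELISA-measured MCP-1 in a human primary endothelial and mononuclear cell co-culture, 24 h after chemical addition under LPS activation.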

Assay [2] can be described thus: BSK_LPS_PGE2: BioMAP Diversity Plus: LPS Assay for Prostaglandin E2 (PGE2) Biomarker Activity (AID 2283082).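 For AC50: secreted prostaglandin E2 measured by ELISA in LPS-stimulated co-culture.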 The settings on record: primary human HUVEC with PBMC; actives raise or lower the signal. The method in brief:
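Compounds were added to the LPS co-culture of endothelium and PBMC, and PGE2 was measured by ELISA after 24 h. Responses in either direction were fitted with DMSO as baseline.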

Read-out in assay [3]: Macrophage colony-stimulating factor (MCSF), CSF1 (gene 1435)
The assay is described as follows: BSK_LPS_MCSF: BioMAP Diversity Plus: LPS Assay for Macrophage colony-stimulating factor (MCSF) Biomarker Activity (AID 2283083). The settings on record: primary human HUVEC with PBMC; actives raise or lower the signal. In a few lines:
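Bidirectional fit versus DMSO of ELISA-measured M-CSF in co-cultured human umbilical vein endothelial cells and PBMC, sampled 24 h after dosing.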

Read-out in assay [4]: Tissue Factor, F3 (gene 2152)
The assay is described as follows: BSK_LPS_TissueFactor: BioMAP Diversity Plus: LPS Assay for Tissue Factor Biomarker Activity (AID 2283084). Conditions: primary human HUVEC with PBMC; actives raise or lower the signal. In a few lines:
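Read-out: CD142 ELISA, 24 h. System: LPS-driven human endothelial/PBMC co-culture. Analysis: up- or down-signal fitted against DMSO.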

Read-out in assay [5]: Tumor necrosis factor (Homo sapiens) (UniProt P01375)
The assay is described as follows: BSK_LPS_TNFa: BioMAP Diversity Plus: LPS Assay for Tumour Necrosis Factor alpha (TNFa) Biomarker Activity (AID 2283085).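 For AC50: TNFa protein level quantified by ELISA in the co-culture.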 Conditions: primary human HUVEC with PBMC; actives raise or lower the signal. In a few lines: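 Cells (umbilical vein endothelium plus peripheral blood mononuclear cells) were dosed with chemical, incubated 24 h, then TNFa was quantified by ELISA; values derive from bidirectional fitting with DMSO as baseline.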

Read-out in assay [6]: Vascular cell adhesion molecule 1 (VCAM1), VCAM1 (gene 7412)
Briefly: BSK_LPS_VCAM1: BioMAP Diversity Plus: LPS Assay for Vascular cell adhesion molecule 1 (VCAM1) Biomarker Activity (AID 2283086). The settings on record: primary human HUVEC with PBMC; actives raise or lower the signal. The method in brief: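 Cells are dosed in an LPS-stimulated endothelial/mononuclear co-culture and, after 24 h, VCAM-1 is quantified by ELISA. Activity in either direction is fitted relative to the DMSO negative control.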

Read-out in another assay: CD38, CD38 (gene 952)
Briefly: BSK_SAg_CD38: BioMAP Diversity Plus: SAg Assay for CD38 Biomarker Activity (AID 2283087). Conditions: primary human HUVEC with PBMC; actives raise or lower the signal. In a few lines:
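CD38 quantified by ELISA (fluorescence) in a superantigen-activated endothelial cell–PBMC co-culture at 24 h post-dose. Activity fitted in both directions relative to DMSO; parallel SRB and Alamar Blue cytotoxicity read-outs.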

Read-out in another assay: CD40, CD40 (gene 958)
Briefly: BSK_SAg_CD40: BioMAP Diversity Plus: SAg Assay for CD40 Biomarker Activity (AID 2283088). The settings on record: primary human HUVEC with PBMC; actives raise or lower the signal. The method in brief:
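Endpoint derived by fitting increases or decreases versus DMSO controls. CD40 is detected by fluorescence ELISA in a human vascular co-culture of endothelium and PBMC at 24 h.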

Read-out in a further assay: CD69, CD69 (gene 969)
The assay is described as follows: BSK_SAg_CD69: BioMAP Diversity Plus: SAg Assay for CD69 Biomarker Activity (AID 2283089).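 For AC50: cell surface CD69 protein quantified by ELISA with fluorescence detection.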 Conditions: primary human HUVEC with PBMC; actives raise or lower the signal. In a few lines: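 HUVEC co-cultured with PBMC were dosed with chemical, and CD69 was measured by ELISA with fluorescence read-out 24 h later. Bidirectional curve fitting used DMSO as negative control and activity baseline.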

Read-out in assay [7]: Monocyte Chemoattractant Protein-1 (MCP1), CCL2 (gene 6347)
The assay is described as follows: BSK_SAg_MCP1: BioMAP Diversity Plus: SAg Assay for Monocyte Chemoattractant Protein-1 (MCP1) Biomarker Activity (AID 2283090). The settings on record: primary human HUVEC with PBMC; actives raise or lower the signal. The method in brief:
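Values derive from bidirectional fitting of ELISA-measured MCP1 against DMSO controls. Readings were taken 24 h after dosing human vascular endothelial cells co-cultured with peripheral blood mononuclear cells under superantigen stimulation.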

Read-out in assay [8]: E-selectin (Homo sapiens) (UniProt P16581)
Briefly: BSK_SAg_Eselectin: BioMAP Diversity Plus: SAg Assay for Eselectin Biomarker Activity (AID 2283091). The settings on record: primary human HUVEC with PBMC; actives raise or lower the signal. In a few lines:
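Endpoint values derive from bidirectional fitting relative to DMSO, using ELISA-measured E-selectin in a human vascular co-culture (umbilical vein endothelium plus PBMC) sampled 24 h after dosing.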

Read-out in assay [9]: Monokine induced gamma interferon (MIG), CXCL9 (gene 4283)
Briefly: BSK_SAg_MIG: BioMAP Diversity Plus: SAg Assay for Monokine induced gamma interferon (MIG) Biomarker Activity (AID 2283092). The settings on record: primary human HUVEC with PBMC; actives raise or lower the signal. The method in brief:
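HUVEC plus human PBMC co-culture, chemicals dosed and MIG (CXCL9) quantified by ELISA at 24 h. Bidirectional curve fitting against DMSO as negative control and baseline, so both gain and loss of signal count as activity.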

Assay [10] in a line: BSK_SAg_PBMCCytotoxicity: PBMC Cytotoxicity Assessment in the BioMAP Diversity Plus: SAg Assay (AID 2283093).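 For AC50: PBMC superantigen activated with SEB plus TSST-1 one hour after compound addition.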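 Note: fitted both ways against DMSO so a hit may be loss or gain of signal.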 Conditions: primary human HUVEC with PBMC. In a few lines: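 PBMC viability by Alamar Blue reduction, fluorescence read at 546/580 nm after 6 h dye exposure. Cells were dosed 1 h before SEB plus TSST-1 activation (20 ng/mL final each), then held 90 h; endothelial/PBMC human co-culture.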

Read-out in assay [11]: Interleukin-8 (IL8), CXCL8 (gene 3576)
The assay is described as follows: BSK_SAg_IL8: BioMAP Diversity Plus: SAg Assay for Interleukin-8 (IL8) Biomarker Activity (AID 2283094). Conditions: primary human HUVEC with PBMC; actives raise or lower the signal. In a few lines: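 Chemicals were dosed onto a human endothelial–PBMC co-culture, and IL-8 was quantified by ELISA after 24 h. Both increases and decreases were fitted relative to DMSO.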

Assay [12] can be described thus: BSK_SAg_Proliferation: Cell Proliferation Assessment in the BioMAP Diversity Plus: SAg Assay (AID 2283095).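 Note: relative cell number as total protein by SRB absorbance in sub-confluent culture.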 Conditions: primary human HUVEC with PBMC. In a few lines: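 Absorbance of sulforhodamine B at 560 nm reports total protein in a human vascular endothelial/PBMC co-culture after 96 h chemical exposure. Gain or loss of signal is fitted in both directions against DMSO.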

Assay [13] in a line: BSK_SAg_SRB: Viability Assessment in the BioMAP Diversity Plus: SAg Assay (AID 2283096).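 Note: cells read one day after compound addition; hits may be either gain or loss of signal compared with DMSO.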 The settings on record: primary human HUVEC with PBMC. In a few lines: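 Compounds were added to a human vascular co-culture of umbilical vein endothelium and PBMC. After 24 h, parallel cultures were fixed with 10% TCA, stained with 0.1% sulforhodamine B and read at 560 nm. Gain or loss of signal was fitted relative to DMSO.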

Chain of Tumor necrosis factor (Homo sapiens) (P01375 whole entry, looked up): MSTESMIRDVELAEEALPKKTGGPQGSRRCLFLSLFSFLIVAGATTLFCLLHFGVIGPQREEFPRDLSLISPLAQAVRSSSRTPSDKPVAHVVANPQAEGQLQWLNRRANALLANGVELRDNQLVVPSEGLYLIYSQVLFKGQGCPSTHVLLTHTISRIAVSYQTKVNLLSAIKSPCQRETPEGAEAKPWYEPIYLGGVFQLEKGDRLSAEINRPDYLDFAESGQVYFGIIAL
Chain of E-selectin (Homo sapiens) (P16581 whole entry, looked up): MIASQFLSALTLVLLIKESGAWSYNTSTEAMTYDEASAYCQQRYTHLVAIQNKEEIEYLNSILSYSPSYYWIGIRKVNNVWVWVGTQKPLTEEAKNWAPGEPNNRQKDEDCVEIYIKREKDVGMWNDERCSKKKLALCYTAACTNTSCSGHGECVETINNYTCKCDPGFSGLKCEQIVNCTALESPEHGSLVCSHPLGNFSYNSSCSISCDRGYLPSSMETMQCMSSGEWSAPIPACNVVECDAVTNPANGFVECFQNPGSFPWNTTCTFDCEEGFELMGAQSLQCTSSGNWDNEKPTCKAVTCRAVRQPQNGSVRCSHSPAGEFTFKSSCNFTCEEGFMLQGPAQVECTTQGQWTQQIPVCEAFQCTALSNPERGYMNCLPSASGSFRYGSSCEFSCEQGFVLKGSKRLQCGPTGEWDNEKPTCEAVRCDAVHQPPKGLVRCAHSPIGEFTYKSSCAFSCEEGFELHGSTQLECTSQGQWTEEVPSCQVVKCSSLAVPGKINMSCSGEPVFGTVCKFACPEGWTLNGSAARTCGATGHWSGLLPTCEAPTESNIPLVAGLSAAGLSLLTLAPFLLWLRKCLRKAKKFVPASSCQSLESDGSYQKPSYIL

Consider `CCO[Si](CCC(F)(F)C(F)(F)C(F)(F)C(F)(F)C(F)(F)C(F)(F)F)(OCC)OCC`, for which the result in assay [1], in assay [2], in assay [3], in assay [4], in assay [5] and in assay [6] was inactive. The outcome was “inactive” with CD38, CD38 (gene 952); “inactive” with CD40, CD40 (gene 958); “inactive” in the assay with CD69, CD69 (gene 969); “inactive” in assay [7]; “inactive” in assay [8]; “inactive” in assay [9]. In addition, the outcome in [10], in [11], in [12] and in assay [13] was inactive.
Turning to `C=C(C)C(=O)OCCC(F)(F)C(F)(F)C(F)(F)C(F)(F)C(F)(C(F)(F)F)C(F)(F)F`, the outcome in assay [1], in [2], in assay [3], in assay [4], in assay [5] and in assay [6] was inactive. Also, the outcome with CD38, CD38 (gene 952) was “inactive”; with CD40, CD40 (gene 958) it was “inactive”; with CD69, CD69 (gene 969), “inactive”; in assay [7], “inactive”; in assay [8], “inactive”; in [9], “inactive”. The outcome in assay [10], in assay [11], in assay [12] and in assay [13] was inactive.
The term AC50 denotes the concentration giving half of the maximal activity seen. Regarding `CC(C)(C)C(=O)CC(=O)C(F)(F)C(F)(F)C(F)(F)F`, the result in assay [1], in assay [2], in [3], in assay [4], in [5] and in assay [6] was inactive. The outcome was “inactive” with CD38, CD38 (gene 952); “inactive” with CD40, CD40 (gene 958); “inactive” with CD69, CD69 (gene 969); “inactive” in assay [7]; “inactive” in assay [8]; “inactive” in assay [9]. Further, the outcome in assay [10], in [11], in [12] and in [13] was inactive. For the same molecule, the results for the AC50 in assay [2], in [8] and in assay [10] were 30 µM (active), 41.1 µM (active) and 53.9 µM (active), respectively.
Consider `C=CC/C=C/C/C=C/C/C=C/C`, for which the outcome in assay [1] was “inactive”; in [2], “inactive”; in assay [3] it was “inactive”; in [4] it was “inactive”; in assay [6] it was “inactive”; with CD38, CD38 (gene 952), “inactive”. Besides, the outcome is “inactive” with CD40, CD40 (gene 958); “inactive” in the assay with CD69, CD69 (gene 969); “inactive” in [7]; “inactive” in [8]; “inactive” in [9]; “inactive” in assay [10]. For the same molecule, the result in [11], in assay [12] and in assay [13] was inactive. The AC50 in assay [5] is 0.628 µM (active).
Consider `O=C(O)C=C(C(F)(F)F)C(F)(F)F`, for which the outcome in [1] was “inactive”; in [2], “inactive”; in assay [3], “inactive”; in assay [4], “inactive”; in assay [5], “inactive”; in the assay with CD40, CD40 (gene 958), “inactive”. For the same molecule, the outcome in assay [7], in [9], in assay [10] and in assay [13] was inactive. In addition, the AC50 is 8.27 µM (active) in assay [3]; 10.5 µM (active) and 10.2 µM (active) in assay [6]; 40.3 µM (active) with CD40, CD40 (gene 958); 22.8 µM (active) and 30 µM (active) in the assay with CD69, CD69 (gene 969); 18.8 µM (active) in assay [7]; 26.8 µM (active) and 22.9 µM (active) in [8]. Also, the AC50 in assay [11] is 30 µM (active) and 20 µM (active); in assay [12] it was 43 µM (active) and 27.2 µM (active).
